An excerpt weighted towards active compounds, which were near 5.9% of everything screened.
ABHD5-PLIN5 inh: ABHD5-PLIN5 protein interaction inhibition | Split G. princeps luciferase complementation, luminescence, 4 h | inhibition, % at 4 µM | 360,000 compounds, 0.78% hits;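 active = inhibition above the mean inhibition across every tested compound plus 3 SD, cut at about 22% in these data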;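 note: 0% = DMSO only wells and the 100% control is not disclosed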
ALR inh: inhibitors of human sulfhydryl oxidase ALR; P55789; purified ALR, DTT oxidation, H2O2 HRP-luminol luminescence; inhibition, % (test concentration not listed); 290,000 compounds, 3.8% hits; AID 485317;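 active = mean replicate inhibition above about 79%, with every replicate also reaching it, limit read from the data; inconclusive = only one of the two criteria met; inactive = mean below limit and not every replicate reaching it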
Target sequence (P55789 whole entry, looked up): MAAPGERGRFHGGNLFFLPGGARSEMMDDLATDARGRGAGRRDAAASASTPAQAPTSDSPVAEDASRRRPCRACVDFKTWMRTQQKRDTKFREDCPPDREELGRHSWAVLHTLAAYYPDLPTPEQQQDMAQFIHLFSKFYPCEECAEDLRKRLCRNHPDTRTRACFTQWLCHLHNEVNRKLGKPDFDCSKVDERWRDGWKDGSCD
LANA-H2B inh: blocks KSHV LANA binding to histone H2A/H2B; AID 2629; 320,000 compounds, 0.6% hits; inhibition, % (test concentration not listed); cell-free LANA-H2A/H2B peptide, fluorescence polarization; in the data active = inhibition mostly above about 10%, no sharp cut-off; inactive = mostly below about 6.7%
Rtt109 Vps75: inhibitors of Candida albicans Rtt109/Vps75 histone acetyltransferase | purified Rtt109/Vps75, ThioGlo CoA-SH fluorescence, 4 h | inhibition, % at 34.9 µM | 330,000 compounds, 0.16% hits | AID 540336;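 active = inhibition of at least 50% in every replicate; inconclusive = best replicate reaches 50% inhibition but some replicates fall short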
PRMT1 inh: inhibitors of human PRMT1; inhibition, % at 2.79 µM; AID 652257; recombinant PRMT1, activity-based probe fluorescence polarization; 370,000 compounds, 1.3% hits; Q99873;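 active = inhibition above about 21% made by adding two undisclosed values, limit read from the data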
Target sequence (Q99873 whole entry, looked up): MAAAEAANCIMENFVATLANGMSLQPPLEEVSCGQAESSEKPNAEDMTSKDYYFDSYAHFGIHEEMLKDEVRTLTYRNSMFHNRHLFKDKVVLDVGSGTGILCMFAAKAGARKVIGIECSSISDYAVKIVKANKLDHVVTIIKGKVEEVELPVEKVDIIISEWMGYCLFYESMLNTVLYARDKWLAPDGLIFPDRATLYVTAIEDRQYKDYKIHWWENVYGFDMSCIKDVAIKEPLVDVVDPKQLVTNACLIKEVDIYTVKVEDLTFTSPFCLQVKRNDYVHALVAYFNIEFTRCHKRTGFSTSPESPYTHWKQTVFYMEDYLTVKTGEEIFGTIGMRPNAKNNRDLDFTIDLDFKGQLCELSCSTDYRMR
rCAG binder: r(CAG) repeat RNA binding; TO-PRO-1 dye displacement fluorescence; inhibition, % at 3 µM; 370,000 compounds, 1.3% hits; AID 651821;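 active = inhibition above the plate cutoff, the mean of all test compounds on that plate plus 3 SD, cut at about 35% in these data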;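 note: 0% = DMSO alone and 100% = 100 µM mitoxantrone as full dye displacement; higher means more dye released from RNA so lower well fluorescence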
The depositor's hits bear a star; ? = inconclusive; / = no result shown; + = active, no number.

SMILES	ABHD5-PLIN5 inh	ALR inh	LANA-H2B inh	Rtt109 Vps75	PRMT1 inh	rCAG binder
O=C(CSCc1ccc(Cl)cc1)Nc1ccc(-c2nnc(-c3ccccc3)o2)cc1	2.4	-0.6	0.0	10.5	-2.7	8.4
COC(=O)[C@]12C[C@H](CC(=O)NCc3cccs3)C(=O)N(Cc3ccc(Cl)cc3Cl)C1=C[C@H](C1CCCC1)O[C@@H]2C	/	/	/	/	-0.9	7.9
CCCCNC(=O)C[C@@H]1C(=O)N2CCCC3=C2[C@@]1(C(=O)OC)CCCC3	/	/	/	/	2.7	1.7
Cc1ccc(C(c2ccc(C)o2)c2cccc([N+](=O)[O-])c2O)o1	3.7	36.7	-2.1	2.1	12.3	32.7
O=C1NC[C@H](c2ccccc2)OC(=O)[C@H](Cc2ccc(F)cc2)C/C=C\C[C@H]1CC(=O)N(CCO)Cc1ccccc1	-7.3	4.2	6.5	9.8	-0.1	5.1
CCOC(=O)/C(=N\Nc1cccc(C(F)(F)F)c1)N(CCOC)CCOC	-1.6	97.2*	-0.5	-4.0	2.8	-4.9
Oc1ccc(/C(Cc2ccc3ccccc3n2)=N\Nc2ccccc2)c(O)c1	-8.3	98.5*	3.3	11.6	3.9	13.1
CCOC(=O)CN(C(=O)CSc1nnc(CNc2ccc(C)cc2C)o1)c1ccccc1	-3.5	96.4*	5.5	-6.9	-1.7	-2.3
Cc1ccc2c(c1)C1CS(=O)(=O)N(CC(C)C)C(=O)N1C2 (centres undefined)	/	/	/	/	0.8	-1.1
CN1CCC(N2CCN(C3CN(Cc4cn(Cc5cccc(C(F)(F)F)c5)nn4)S(=O)(=O)C3)CC2)CC1 (centres undefined)	7.4	/	/	/	3.0	1.7
Cc1cc(Nc2ccccc2)nc2cc(O)ccc12	-2.4	96.1*	-3.7	19.8	2.5	5.4
CC(=O)C[C@@H](O)CC(=O)[C@@H]1OC(=O)CCCCCCCCc2ccccc21	11.4	-2.0	9.2*	1.0	4.0	2.5
Cc1cc2nc(Sc3c([N+](=O)[O-])nc(C)n3Cc3ccccc3)[nH]c2cc1C	9.2	97.3*	-4.4	4.0	3.0	5.1
O=C(O)c1ccc2c(c1)C(=O)N(c1ccc(Nc3ccccc3)cc1)C2=O	-5.4	97.6*	4.6	/	2.9	20.2
O=S1(=O)CC(N2CCCC2)CN1Cc1cn(Cc2ccc(C(F)(F)F)cc2)nn1 (centres undefined)	/	/	/	/	-0.6	1.5
CSc1ccc(C(=O)C2CCCN(C(=O)CN3CCOC3=O)C2)cc1 (centres undefined)	-5.1	-8.9	-12.6	-4.9	1.0	-2.3
COc1ccc(CC(=O)N(Cc2ccccc2)c2ccccc2)cc1S(=O)(=O)N1CCOCC1	7.6	-0.5	15.7*	1.7	1.8	-6.9
O=Cc1ccc(Oc2ccc(F)cc2)nc1	0.4	-3.7	3.4	-4.5	-2.5	0.8
O=C1CCCCC1C(Nc1ccc(Cl)cc1)c1ccccc1 (centres undefined)	-13.5	98.4*	-2.7	3.3	-0.7	-2.2
COc1ccc(Br)cc1C1CC(=O)N2CN(C)CSC2=C1C#N (centres undefined)	-4.0	-14.5	-3.3	3.8	17.4	17.5
COCCCNC(=S)Nc1ccc(N2CCCCC2)cc1	-0.9	97.5*	-1.8	0.9	5.3	-4.7
Cc1ccc(NCc2nnc(SCC(=O)OC3CCCCC3)o2)c(C)c1	-3.0	98.2*	3.8	-19.7	1.4	-3.5
Cc1ccc(-c2nnc(NC(=O)COc3ccc(F)cc3Cl)o2)cc1C	/	/	/	/	2.2	/
CCOC(=O)C1=CCN(S(=O)(=O)c2ccccc2Cl)C1c1cccc(Cl)c1 (centres undefined)	-0.2	/	/	/	-2.2	6.5
CCn1c(=O)n(CC(=O)Nc2cc(OC)ccc2OC)c(=O)c2ccccc21	6.2	98.7*	0.6	-4.5	-0.2	-2.9
SMILES	ABHD5-PLIN5 inh	ALR inh	LANA-H2B inh	Rtt109 Vps75	PRMT1 inh	rCAG binder
COC(=O)[C@]12C[C@H](CC(=O)N3CCC(c4ccccc4)CC3)C(=O)N(CCC3=CCCCC3)C1=C[C@H](C(C)C)O[C@@H]2C1CC1	/	/	/	/	1.0	7.4
COc1ccc(-c2ccc3c(n2)CCCN3S(=O)(=O)c2ccc(C(F)(F)F)cc2)cc1	/	/	/	/	-0.9	7.1
O=C(NCc1cccs1)C1CCN(S(=O)(=O)c2cccc3ccccc23)CC1	/	/	/	/	3.5	3.9
CC(C)c1ccc(N(CC(=O)NC2CCCCC2)C(=O)CNC(=O)c2ccco2)cc1	-5.3	2.7	39.0*	10.1	2.5	-1.6
CCN(CC(=O)NCc1cccs1)C(=O)COc1ccc(C(C)=O)cc1	-1.7	1.9	+	1.0	-0.4	0.5
COc1ccc2c(c1OC)C(=O)N(c1ccc(F)cc1)C2	1.4	-2.1	-3.6	10.1	-4.2	-2.7
Cc1nc2cccc(C(=O)Oc3ccc([N+](=O)[O-])cc3)c2o1	0.5	97.1*	3.1	11.8	3.4	0.9
C[C@]12Cc3ccccc3C1CC1=N[C@@H](c3ccccn3)O[C@@]13C[C@@H]2C(=O)N3C1CCN(Cc2ccccc2)CC1 (some centres undefined)	/	/	/	/	-2.5	2.1
C[C@H]1CN([C@@H](C)CO)S(=O)(=O)c2ccc(-c3ccccc3)cc2O[C@H]1CN(C)C(=O)C1CCC1	-1.1	/	/	/	0.3	0.9
CCN(CC)c1ccc(CNc2ccc3c(c2)ncn3C(C)(C)C)cc1	1.8	98.8*	1.1	1.9	0.6	2.1
CC(=O)NCCC(=O)Nc1sc2c(c1-c1nc3ccccc3[nH]1)CCCC2	2.7	98.2*	0.5	5.6	0.4	13.3
Cc1ccc(/C=N/n2c(C3CCCCC3)n[nH]c2=S)o1	-3.7	96.7*	0.8	4.5	0.3	-2.8
O=C1C=CN(C2OC(CO)C(O)C2O)C(=O)C1 (centres undefined)	-10.2	/	/	/	-1.2	0.9
Nc1ccc2nc(-c3cccs3)[nH]c2c1	-6.1	98.9*	-8.4	1.0	0.5	4.1
CCn1c(SCC(=O)N/N=C/C=C\c2ccco2)nc2ccccc21	8.9	32.3	-0.1	-1.1	21.2*	12.6
COC(=O)c1c(C)[nH]c(C=Nc2ccc(OC)cc2)c1C	3.1	-10.0	0.3	-19.0	3.3	-3.8
Cc1ccc(-c2ccc(CN3C(C(C)C)C(=O)N(Cc4cn(CCC5OCCO5)nn4)CCS3(=O)=O)cc2)c(C)c1 (centres undefined)	5.9	/	/	/	3.8	5.3
O=C(O)Cc1ccc(C(=O)CSc2ccccc2)s1	1.6	98.2*	-3.4	-6.9	8.2	13.3
O=CC1=C(N2CCOCC2)/C(=C\c2ccccc2)CC1	22.0*	4.6	3.1	6.2	2.5	1.3
CC(=O)Nc1nc(C)cs1	-2.3	0.0	-1.9	4.6	-1.8	1.4
Cc1ccc(-n2c(SCc3ccc(Cl)c(Cl)c3)nnc2-c2ccc(C(C)(C)C)cc2)cc1	/	/	/	/	3.4	1.2
COc1ccc(Oc2c(Br)cnn(Cc3cccc4ccccc34)c2=O)cc1	/	/	/	/	0.0	6.2
COc1cccc(NC(=O)Nc2nnc(Cc3ccc(F)cc3)s2)c1	3.7	-7.0	0.7	3.5	-5.2	7.8
S=c1[nH]nc(Cc2noc3ccccc23)n1-c1ccccc1	1.1	86.4*	-0.3	5.1	1.4	2.3
O=C(CCl)Nc1ccccc1Sc1ccccc1	6.2	3.9	1.3	4.9	-1.9	-0.5
COc1ccc(-n2nc(C)cc2Nc2ccccc2C(=O)O)cc1	-0.9	99.2*	0.8	16.2	5.9	4.3
O=S(=O)(c1ccc(F)cc1)N1CCCc2nc(-c3ccc(F)cc3)ccc21	/	/	/	/	-2.7	2.6
Cc1ccc(/C=N/NC(=O)CSc2nc3ccccc3n2C)s1	-4.0	88.6*	3.0	0.5	1.4	1.7

From PubChem
